Assay outcomes as filed in PubChem BioAssay.
CtBP-E1A inh – blocks the CtBP interaction with E1A. AlphaScreen GST-E1A/His-CtBP binding, 1536-well; active compounds read low. activity change, % (no concentration beside the values). 340,000 tested, 0.49% active. AID 651724
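Steps: dispense buffer (Tris pH 8.0, NaCl 300 mM, TCEP 1 mM, BSA, Tween 20); add 5X protein mix (GST-E1A, His-CtBP, 125 nM each); pin 23 nL compound; 2 h at 37 °C, dark; add 5X beads (50 ug/mL); 1 h; read.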
Eya2 phos inh – inhibitors of human Eya2 phosphatase activity | Potency, µM (titrated, usually from 76.9 µM), without a hit: top-dose activity, negative = inhibition, actives largely listed as inhibitors | O00167 | 330,000 tested, 0.006% active | recombinant Eya2, OMFP fluorescence dephosphorylation (OMFP is methylfluorescein phosphate); also: potency is read from the fitted curve at half-maximal effect
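Eya2 (0.2 uM) preincubated 10 min at ambient with compound, then OMFP substrate added at 50 uM; 10 min reaction in 50 mM HEPES pH 7.5, 50 mM NaCl, 5 uM MgCl2, 0.05% BSA, 1 mM DTT. Fluorescence read at Ex 485/Em 525 nm.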
CCT chaperon mod – modulators of cytosolic chaperonin (CCT/TRiC) activity; purified chaperonin ATPase assay, HTRF ADP detection, 30 min; activity change, % (concentration not given with the values), hits read low; 360,000 tested, 0.3% active; AID 651819; in the data active = activity change below about -30%
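Nucleotide hydrolysis assay: TRiC at 20–40 nM final (set by batch activity) with 10 uM ATP, 30 min at 37 °C, in presence of 76 uM compound. Detection by competitive ADP HTRF, 30 min ambient.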
Six1-Eya2 blk – blocks human Six1 binding to Eya2; AID 651725; Q15475+O00167; activity change, % (no concentration beside the values); AlphaScreen GST-Six1/His-Eya2 binding, biochemical; active compounds read low; 360,000 tested, 0.56% active
Target sequence (O00167 whole entry, looked up): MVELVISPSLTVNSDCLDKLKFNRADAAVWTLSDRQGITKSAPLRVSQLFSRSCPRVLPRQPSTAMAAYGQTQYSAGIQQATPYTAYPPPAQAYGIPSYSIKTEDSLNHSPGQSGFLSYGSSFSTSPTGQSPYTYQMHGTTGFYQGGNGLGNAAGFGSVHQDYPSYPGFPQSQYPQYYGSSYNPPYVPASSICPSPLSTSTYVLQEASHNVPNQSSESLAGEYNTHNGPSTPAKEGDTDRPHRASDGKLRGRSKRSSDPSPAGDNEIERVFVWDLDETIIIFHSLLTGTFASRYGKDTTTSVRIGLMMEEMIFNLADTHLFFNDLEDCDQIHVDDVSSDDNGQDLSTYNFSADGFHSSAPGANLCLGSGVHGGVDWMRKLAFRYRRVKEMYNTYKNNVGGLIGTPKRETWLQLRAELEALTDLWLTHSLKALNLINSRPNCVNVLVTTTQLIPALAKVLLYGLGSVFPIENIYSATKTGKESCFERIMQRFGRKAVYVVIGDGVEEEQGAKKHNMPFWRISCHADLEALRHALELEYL
Target sequence (Q15475 whole entry, looked up): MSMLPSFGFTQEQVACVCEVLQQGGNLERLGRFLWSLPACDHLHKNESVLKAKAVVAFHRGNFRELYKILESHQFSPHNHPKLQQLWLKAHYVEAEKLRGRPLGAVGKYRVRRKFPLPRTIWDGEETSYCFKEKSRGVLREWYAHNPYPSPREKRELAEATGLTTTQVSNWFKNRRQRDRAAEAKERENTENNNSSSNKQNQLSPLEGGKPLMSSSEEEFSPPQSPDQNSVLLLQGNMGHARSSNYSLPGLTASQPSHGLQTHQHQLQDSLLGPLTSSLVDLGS
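Homogeneous AlphaScreen proximity assay pairing GST-Six1 with His-tagged Eya2 (added as 5X mix: 250 nM and 500 nM) in 50 mM Tris pH 8.0, 300 mM NaCl, 1 mM TCEP. Glutathione donor and nickel acceptor beads; 1 h, 37 °C, dark.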
PI4K2A inh – PI4K2A (human) kinase inhibition. purified PI4K2A, ADP-Glo luminescence, 1 h; active compounds read low. activity change, negative = inhibition, % at 76.9 µM. 420,000 tested, 0.13% active; in the data active = activity change below about -50%; inconclusive = mostly about -30% to -49%;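 also: -100% = wells without enzyme as full effect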
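ADP-Glo luminescence measured ADP generated by PI4K2A enzyme (4 ug/mL before mixing) with 1.2 mM PI substrate (pre-mix) and 300 microM ATP (pre-mix). Tris pH7.5 buffer with MgCl2, Triton X-100; 1 h reaction at ambient temperature.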
Starred values were filed as active, the others as inactive; ? = inconclusive; nt = no result given. Only some compounds are listed: those with a hit (about 0.97% of all), similar ones and a draw of the others. Rule as the data show it, unless noted: active = activity change below about -65%; inconclusive = mostly about -30% to -63%; inactive = weaker than that. Unless noted, % is scaled to controls: 0 for no effect and ±100 for the full control effect.

SMILES | CtBP-E1A inh | Eya2 phos inh | CCT chaperon mod | Six1-Eya2 blk | PI4K2A inh
CN(CC(=O)Nc1ccc(Cl)c(C(F)(F)F)c1)C(=O)COc1cccc2cccnc12 | -22 | nt | 2 | 13 | -2
COc1ccccc1/C=N/NC(=O)c1cccc(OC(F)(F)C(F)F)c1 | -2 | -3% | 0 | -7 | -3
CC(C)C[C@H](NC1(C(=O)NCCc2c[nH]c3ccccc23)CCC1)C(=O)NCCCc1ccccc1 | nt | nt | nt | nt | -4
CCC1CCCCN1C(=O)CSc1nnc2nc(C)cc(C)n12 (configuration not stated) | -1 | ? | -40* | 6 | 0
COc1cccc(C=Nc2ccc3c(c2)OCCO3)c1O | -6 | -3% | -1 | 16 | -63*
Cc1cc2nnc(SCC(=O)Nc3cc(S(=O)(=O)N4CCOCC4)ccc3Cl)n2c2ccccc12 | ? | 5% | -53* | ? | -6
O=c1cc(Cl)[nH]c(=O)n1CCNc1ncc(C(F)(F)F)cc1Cl | -2 | -10% | 0 | -5 | -1
CCOc1ccc(NC(=O)CC2C(=O)N(c3cccc(C)c3)C(=O)N2Cc2cccs2)cc1 (configuration not stated) | nt | nt | nt | nt | -7
COc1ccc(CCNC(=O)c2ccc(Cn3c(=O)c4cccn4c4cccnc43)cc2)cc1OC | nt | nt | nt | nt | -3
CN(C)c1ccc(N=Nc2ccccc2C(=O)OCC(=O)N2CCCC2)cc1 | -30 | -19% | 2 | ? | -4
O=S(=O)(O)c1ccc(O)c2cc(Nc3ccccc3)ccc12 | -29 | nt | -2 | -73* | ?
O=C(COC(=O)/C=C/c1cccc(Cl)c1)Nc1cccc(S(=O)(=O)NC2=NCCC2)c1 | -80* | -1% | 0 | -15 | 1
CCCCN(C)CCCNC(=O)c1cn(C)c2ccc(S(=O)(=O)N(C)C3CCCCC3)cc2c1=O | nt | 4% | -54* | -4 | -2
COc1cc([N+](=O)[O-])cc(/C=N/NC(=O)c2cc(C)nc3ccccc23)c1O | -83* | 6% | -2 | -93* | 1
Cc1[nH]cnc1-c1ccc(Cl)cc1 | nt | nt | nt | nt | 2
CCn1cc(C(=O)O)c(=O)c2cc(F)c(N/N=C/c3ccccc3)cc21 | -74* | -5% | -4 | ? | -1
COc1cc(OC)c(OC)cc1/C=N/NC(=O)c1cc(-c2cccn2C)n[nH]1 | 2 | ? | 0 | -2 | 6
O=C(Cc1ccccc1)NN1C(=O)/C(=C/c2ccc(C(=O)O)cc2)SC1=S | -21 | 0% | -35* | -13 | -3
COc1cc(OC)cc(C(=O)Oc2c(CN3CCOCC3)cc(Cl)c3cccnc23)c1 | ? | 4% | -3 | ? | -12
O=C(Nc1nc(-c2ccccc2)cs1)C1COc2ccccc2O1 (configuration not stated) | -11 | -15% | -4 | -2 | 1
COc1ccc(/C=C2\C(=O)N(c3c(Cl)cc(Cl)cc3Cl)N=C2NC(=O)c2cccc([N+](=O)[O-])c2)cc1 | -2 | -2% | 5 | -79* | -15
CCOC(=O)c1sc2ccccc2c1S(=O)(=O)Nc1cc(OC)ccc1OC | nt | nt | nt | nt | 1
c1ccc2[nH]c(-c3cscn3)nc2c1 | -2 | 2% | 0 | 3 | 0
COc1ccc(S(=O)(=O)c2nnn(-c3ccc(C)c(Cl)c3)c2C)cc1 | nt | nt | nt | nt | 3
COc1cccc(C(=O)Nc2cccc(NC(=O)c3ccc(Cl)cc3Cl)c2)c1 | nt | nt | nt | nt | -10
SMILES | CtBP-E1A inh | Eya2 phos inh | CCT chaperon mod | Six1-Eya2 blk | PI4K2A inh
Cc1cc(C)c2nc(C)cc(N/N=C/c3ccc(O)cc3)c2c1 | -86* | 3% | -3 | ? | 7
C(=N\Nc1nncc2ccccc12)/c1ccccn1 | -95* | 7% | -2 | -75* | -12
Cc1nc([N+](=O)[O-])cn1-c1ccc([N+](=O)[O-])cc1 | nt | nt | nt | nt | 1
CCc1nnc(NC(=O)CSc2nccn2-c2ccccc2)s1 | -10 | -2% | -38* | 4 | 1
CCC1CCCCN1CCNC(=O)C1CCN(S(=O)(=O)c2cccc3nsnc23)CC1 (configuration not stated) | nt | 0% | -74* | 19 | -9
FC(F)Oc1ccc(NC(=S)NCc2nc3ccccc3[nH]2)cc1 | 6 | -3% | -37* | 10 | 5
Fc1ccc(-c2cc(C(F)(F)C(F)F)[nH]n2)cc1 | 18 | -9% | -37* | 12 | -8
